PubChem BioAssay (NCI)
About 83,000 compounds went through this panel and 20% of them were active in at least one assay; those are over-represented in the sample as a whole.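 The endpoint reported here, percent growth, reads 100 for growth as untreated, 0 for no net growth and -100 for all cells dead.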 Activity calls are given as the source filed them. Rule for the calls: active = growth percent below 10; inactive = the rest.

How the values were obtained:
Assay in all cases: NCI-60 one-dose screen, 48 h (100 = growth as untreated, 0 = no growth, -100 = all killed)
Settings in all cases: 10 µM unless noted
[1] = test system: NCI-H23 lung
[2] = test system: NCI-H226 lung
[3] = test system: NCI-H322M lung
[4] = test system: HOP-62 NSCLC
[5] = test system: NCI-H460 lung
[6] = test system: HOP-92 NSCLC
[7] = test system: NCI-H522 lung
[8] = test system: A549/ATCC NSCLC
[9] = test system: 786-0 renal
[10] = test system: COLO 205 colon

Measured: growth

Cc1nc2sc(C(=O)Nc3ccccc3)c(N)c2cc1C(C)O (stereo not drawn)
inactive: [1] 39% | [2] 108% | [3] 49.9% | [4] 30.1% | [5] 11.2% | [6] 73% | [7] 18.3% | [8] 25.6% | [9] 31.1%
active: [10] 6.99%

O=C1NN(c2ccccc2)C(c2ccc3c(c2)OCO3)N2CCC[C@@H]12 (stereo partly drawn)
inactive: [1] 88.2% | [2] 105% | [3] 88.3% | [4] 91.4% | [5] 106% | [6] 107% | [7] 70.1% | [8] 97.9% | [9] 98.2% | [10] 104%

CN1C(=O)c2cc(Cl)nc3c(NC(=O)c4cccc(Cl)c4)c(Cl)c(NC(=O)c4cccc(Cl)c4)c1c23
active: [5] 2.82% | [6] -38.4% | [7] -54.6% | [10] 1.5%
inactive: [1] 18.7% | [2] 23.6% | [3] 28.3% | [4] 17.4% | [8] 83.8% | [9] 41.6%

OCCNc1nc(NCCO)nc(Nc2ccc(C3=NN(c4cc(Cl)cc(Cl)c4)C(c4ccc(Cl)cc4)C3)cc2)n1 (stereo not drawn)
inactive: [1] 29.1% | [2] 109% | [3] 14.6% | [4] 15.9% | [6] 60.7% | [7] 58.9%
active: [5] -22.7% | [8] 2.31% | [9] -19.6% | [10] 7.12%

CCN(CC)CC#CCOC(=O)[C@]1(C)CCC[C@]2(C)[C@H]3C[C@H]4C(C(C)C)=C[C@]3(CC[C@H]21)[C@@H]1C(=O)CCC(=O)[C@@H]14
inactive: [1] 57.3% | [2] 76.2% | [3] 87.7% | [4] 79.2% | [5] 59.2% | [6] 57% | [7] 29.5% | [8] 48.1% | [9] 54.1% | [10] 36.2%

CCCCC1=c2c([nH]c3ccc(OC)cc23)=NC2C=CC=NC12 (stereo not drawn)
inactive: [1] 81.4% | [2] 89.3% | [3] 86.1% | [4] 90.8% | [5] 80.7% | [6] 103% | [7] 83.8% | [8] 103% | [9] 110% | [10] 106%

Cc1ccc(SC2c3ccc(C)cc3Oc3nc(N)c(C#N)c(N)c32)cc1 (stereo not drawn)
inactive: [1] 82.8% | [2] 92.8% | [3] 104% | [4] 89.8% | [5] 101% | [6] 66.6% | [8] 101% | [9] 91.4% | [10] 62.8%
active: [7] -53.4%

COc1cc(NC(=O)Nc2cnc(Nc3ccc(N4CCOCC4)cc3)nc2Oc2ccc(C(F)(F)F)cc2)cc(OC)c1
inactive: [1] 105% | [2] 97.7% | [3] 106% | [4] 95.5% | [5] 105% | [6] 99% | [7] 95.9% | [8] 103% | [9] 109% | [10] 127%

COc1ccc(/C=C(/C(=O)N2CCCC2)c2cc(OC)c(OC)c(OC)c2)cc1
active: [10] 4.08%
inactive: [1] 34% | [2] 69.2% | [3] 45.7% | [4] 29.3% | [5] 13.6% | [6] 47.9% | [7] 26.3% | [8] 36.1% | [9] 35.3%

COc1ccc2c(c1)Oc1nc(N)c(C#N)c(N)c1C2Sc1ccc(SC)cc1 (stereo not drawn)
active: [7] -81.5% | [9] 8.66% | [10] -3.1%
inactive: [1] 44.1% | [2] 75.6% | [3] 77.4% | [4] 100% | [5] 58% | [6] 18.4% | [8] 85.7%

CCOC(=O)/C=C1\SC(=Nc2ccc(C#N)cc2)N(CCN2C(=O)/C(=C/C(=O)OCC)SC2=Nc2ccc(C#N)cc2)C1=O
inactive: [1] 52% | [2] 92.9% | [3] 86.6% | [4] 51.3% | [5] 31.6% | [6] 80.4% | [7] 36.4% | [8] 77.5% | [9] 48.5% | [10] 18.6%

Cc1c(Br)cccc1NC(=O)c1sc2nc3c(cc2c1N)CN(Cc1ccccc1)CC3
inactive: [1] 40.7% | [2] 23.7% | [3] 41.2% | [6] 30.2% | [8] 21.4% | [9] 35.1%
active: [4] -2.37% | [5] 6.71% | [7] -0.487% | [10] -4.67%

O=c1cc(/C=N\Nc2nc(-c3ccc(Cl)cc3Cl)cs2)c2cc(Cl)ccc2o1
inactive: [1] 85.3% | [2] 87.9% | [3] 95.3% | [4] 80.3% | [5] 96.1% | [6] 82.2% | [7] 88.6% | [8] 88.3% | [9] 96.9% | [10] 107%

COc1ccc(/C(=N\O)c2cc(C)c(OC)c(C)c2)cc1O
inactive: [1] 45.9% | [2] 60.6% | [3] 48.3% | [4] 39.8% | [6] 54.1% | [8] 22.2% | [9] 35.3%
active: [5] 9.22% | [7] -11.4% | [10] -38%

COc1cc(-c2csc(NC(=O)Nc3cc(Cl)cc(Cl)c3)n2)cc(OC)c1OC
inactive: [1] 23.7% | [2] 27.5% | [7] 37.5%
active: [3] -42.1% | [4] -64.8% | [5] -61.6% | [6] -14.3% | [8] -45.9% | [9] -29.2% | [10] 5.56%

COc1cc(-c2nn(-c3ccc(Br)cc3)cc2CO)ccc1O
inactive: [1] 95.2% | [2] 105% | [3] 93.8% | [4] 95.4% | [5] 101% | [6] 90.8% | [7] 72.1% | [8] 78.1% | [9] 95.6% | [10] 119%

CC1(C)Cc2c(Br)c(Br)c(Br)c(OCC(O)CN3CCOCC3)c2O1 (stereo not drawn)
active: [6] -38.2% | [7] -84.2%
inactive: [1] 93.9% | [2] 109% | [3] 72.4% | [4] 97.3% | [5] 93.8% | [8] 86.7% | [9] 79.2% | [10] 116%

C=C1C(=O)O[C@H]2[C@H]1CCC(/C=N/c1ncc(Br)cc1N)=C\CC[C@@]1(C)O[C@@H]21
active: [6] -15.2% | [7] -51.7% | [9] -13.9% | [10] -60%
inactive: [1] 49.2% | [2] 51.9% | [3] 85.3% | [4] 67.3% | [5] 58.3% | [8] 57.4%

CC(=O)ON1CCCC(P(=O)(OCOC(=O)C(C)(C)C)OCOC(=O)C(C)(C)C)C1=O (stereo not drawn)
inactive: [9] 12.3%
active: [1] -16.6% | [2] -4.94% | [3] -10.6% | [4] 5.37% | [5] 2.52% | [6] -6.66% | [7] -11% | [8] 7.74% | [10] 2.35%

NCCN1CCNCC1
inactive: [1] 94.6% | [2] 89.6% | [3] 116% | [4] 103% | [6] 100% | [7] 91.4% | [8] 102% | [9] 101% | [10] 122%

CCCCCCN1C(=O)CN=C1Nc1ccc2cc3ccc(NC4=NCC(=O)N4CCCCCC)cc3nc2c1
inactive: [1] 64.8% | [2] 81.7% | [3] 79.7% | [4] 82.4% | [5] 57.5% | [6] 82.9% | [8] 74.5% | [9] 36.1% | [10] 40.3%
active: [7] -9.83%

CC(C)C1=C[C@@]23CC[C@H]4[C@](C)(COCCC#N)CCC[C@]4(C)[C@H]2C[C@@H]1[C@@H]1[C@H]3[C@@H](OCCC#N)CC[C@@H]1OCCC#N
inactive: [1] 35.7% | [2] 39.8% | [3] 86.1% | [4] 65% | [5] 30.3% | [6] 53% | [7] 25% | [8] 27.6% | [9] 54.3% | [10] 17.4%

CCN(CC)c1ccc2c(c1)Oc1nc(N)c(C#N)c(N)c1C2Sc1ccc(OC)cc1 (stereo not drawn)
active: [1] -25.8% | [2] 5.34% | [5] -18.3% | [7] -61.9% | [9] 0.244% | [10] -60%
inactive: [3] 97.6% | [4] 35.9% | [6] 88.3% | [8] 72.8%

COc1cc2c(Nc3ccc(NC(=O)Nc4ccc(Cl)c(C(F)(F)F)c4)c(Cl)c3)ncnc2cc1OCCCN1CCN(C)CC1
active: [4] -15% | [5] -70.4% | [7] -60.4% | [9] 6.31% | [10] -43.2%
inactive: [1] 17.2% | [2] 73.9% | [3] 11.3% | [6] 27% | [8] 20.8%

O=C(O)c1cc(N=Nc2ccc(-c3ccc(N=Nc4c(S(=O)(=O)O)cc5ccc(Nc6ccccc6)cc5c4O)cc3)cc2)ccc1O
inactive: [1] 92.6% | [2] 116% | [3] 94.5% | [4] 94.6% | [6] 114% | [7] 89.7% | [8] 104% | [9] 106% | [10] 114%

C#CCN1C(=O)c2ccccc2N(CC#C)C12CCN(Cc1cn(CC(=O)Nc3ccccc3C(N)=O)nn1)CC2
inactive: [1] 78.4% | [2] 83.2% | [3] 85% | [4] 104% | [5] 89.7% | [6] 107% | [7] 67.7% | [8] 92.3% | [9] 81.1% | [10] 99.9%
